Source: the OligoGym collection

Biological target: ITFG1
Assay: pooled miR-30 sensor sort-seq; sequence = guide strand
Settings: shRNA
Also: reference of the scale not given here.

Row | Sequence | sensor-assay potency score (higher = more potent)
1 | TAATGTTTGATTTTGTCCCCAG | -0.0623
2 | TTTTTCTCTATCATCTGCTTTC | -0.602
3 | TATACATGATATAAGGTCCAGG | -0.949
4 | TATTGCTGAAATCTTGTAGGAC | 0.541
5 | TTTATCTTCACAGCCTGGCAGT | -0.637
6 | TAACTTTAACAAAATAAGCATC | -1.35
7 | TTATCTTACGAGGACAGTCATT | -1.41
8 | TATCAATGCACTGTGATTCTTG | 0.396
9 | TACTTGTAGTGGTCAATGCTGG | -0.574
10 | TTCGTATAGATTTTTCTCCAGA | -0.843

Biological target: ITFG2
Assay: as above
Settings: shRNA

Row | Sequence | sensor-assay potency score (higher = more potent)
11 | TAACGTATCGTTATCAACGTCT | 0.345
12 | TACACAGACACCTTCCCGCTGG | -0.00421
13 | TAGATCTTCTGGTTGAAAGTGA | -0.00804
14 | TTTCTTGAGGGACACCAGCTGC | -0.971
15 | ATCGTTATCAACGTCTCCGAGG | -1.09
16 | TTAACGTATCGTTATCAACGTC | -0.293
17 | TATCGTTATCAACGTCTCCGAG | -0.305
18 | TAGGTGAGTGGAGACATTCTTG | -0.555
19 | TTATACACAGACACCTTCCCGC | 0.0194
20 | TTTTCATCCACTTGGAAGCGGA | -0.742
21 | TTTGATGTTGCCAATTAGGTGA | -0.267
22 | TTGAGGGAGCACACTGTGGTGG | -0.228
